In PubChem BioAssay AID1159580 (chemical genetic matrix, 2015):
“And” between values parts separate entries of the source, which are not always exact repeats. Equal entries are not always repeated. In all, about 5,500 compounds went through this assay and about 2,000 (36%) were called active. Not shown: some 18% with an inconclusive outcome. No stated cut-off is given here; in the data, active means normalized growth mostly below about 0.91 (no sharp cut-off); inconclusive means no clear call, values can overlap the other calls; inactive means mostly above about 0.92. Some of the results follow. Where a structure was tested more than once in an assay, its records may differ in their call.

Assay: chemical genetic growth profiling, strain panel (AID 1159580);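 further: tested at 20 µM; growth read once vehicle control cultures reached saturation at 30 °C; 1 = growth at the plate median or of vehicle wells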
Conditions: S. cerevisiae deletion strains, growth OD

Measured: normalized growth

Clc1ccccc1C(c1ccccc1)(c1ccccc1)n1ccnc1
inactive: locus YOL012C, strain htz1 0.23
active: locus YAL013W, strain DEP1, stronger effect = lower value 0.0556 and 0.0854 | locus YAL021C, strain ccr4, stronger effect = lower value 0.0659 | locus YAL026C, strain drs2, stronger effect = lower value 0.0665 | locus YAL030W, strain snc1, stronger effect = lower value 0.0563 | locus YAL040C, strain CLN3, stronger effect = lower value 0.613 | locus YBL061C, strain skt5, stronger effect = lower value 0.0604 | locus YBR009C, strain hhf1, stronger effect = lower value 0.0704 | locus YBR021W, strain FUR4, stronger effect = lower value 0.0896 | locus YBR023C, strain chs3, stronger effect = lower value 0.0661 | locus YBR171W, strain sec66, stronger effect = lower value 0.0777 | locus YBR229C, strain ROT2, stronger effect = lower value 0.0472 | locus YBR231C, strain swc5, stronger effect = lower value 0.0624 | locus YBR279W, strain paf1, stronger effect = lower value 0.0598 | locus YCL011C, strain gbp2, stronger effect = lower value 0.0573 | locus YCL016C, strain dcc1, stronger effect = lower value 0.066 | locus YCL029C, strain bik1, stronger effect = lower value 0.0623 | locus YCL061C, strain MRC1, stronger effect = lower value 0.0642 | locus YCL069W, strain vba3, stronger effect = lower value 0.0627 | locus YCR088W, strain abp1, stronger effect = lower value 0.0657 | locus YDL005C, strain med2, stronger effect = lower value 0.0759 | locus YDL035C, strain GPR1, stronger effect = lower value 0.0497 | locus YDL040C, strain nat1, stronger effect = lower value 0.058 | locus YDL074C, strain BRE1, stronger effect = lower value 0.0785 | locus YDL101C, strain DUN1, stronger effect = lower value 0.0582 | locus YDL134C, strain PPH21, stronger effect = lower value 0.0506 | locus YDL185W, strain tfp1, stronger effect = lower value 0.0604 | locus YDL192W, strain arf1, stronger effect = lower value 0.0622 | locus YDR001C, strain nth1, stronger effect = lower value 0.0587 | locus YDR069C, strain doa4, stronger effect = lower value 0.0629 | locus YDR101C, strain arx1, stronger effect = lower value 0.0588 | locus YDR137W, strain rgp1, stronger effect = lower value 0.103 | locus YDR150W, strain NUM1, stronger effect = lower value 0.0555 | locus YDR159W, strain sac3, stronger effect = lower value 0.0888 | locus YDR162C, strain NBP2, stronger effect = lower value 0.0501 | locus YDR195W, strain ref2 0.125 | locus YDR297W, strain sur2, stronger effect = lower value 0.0578 | locus YDR318W, strain mcm21, stronger effect = lower value 0.0626 | locus YDR334W, strain swr1, stronger effect = lower value 0.0633 | locus YDR335W, strain msn5, stronger effect = lower value 0.0619 | locus YDR388W, stronger effect = lower value 0.0576 | locus YDR392W, strain spt3, stronger effect = lower value 0.0716 | locus YDR502C, strain sam2, stronger effect = lower value 0.0632 | locus YEL003W, strain gim4, stronger effect = lower value 0.0556 | locus YEL037C, strain rad23, stronger effect = lower value 0.0574 | locus YEL061C, strain CIN8 (second series), stronger effect = lower value 0.0638 | locus YEL061C, strain CIN8, stronger effect = lower value 0.0506 | locus YER002W, strain NOP16, stronger effect = lower value 0.0949 | locus YER015W, strain faa2, stronger effect = lower value 0.0658 | locus YER016W, strain bim1, stronger effect = lower value 0.0637 | locus YER110C, stronger effect = lower value 0.0769 | locus YER111C, strain swi4, stronger effect = lower value 0.0727 | locus YER155C, strain BEM2 (second series), stronger effect = lower value 0.0917 | locus YER155C, strain BEM2, stronger effect = lower value 0.0644 | locus YER167W, strain BCK2, stronger effect = lower value 0.0514 | locus YFR010W, strain ubp6, stronger effect = lower value 0.0718 | locus YGL078C, strain dbp3, stronger effect = lower value 0.0828 | locus YGL086W, strain mad1, stronger effect = lower value 0.0584 | locus YGL167C, strain pmr1, stronger effect = lower value 0.0741 | locus YGL173C, strain kem1, stronger effect = lower value 0.07 | locus YGL227W, strain vid30, stronger effect = lower value 0.0633 | locus YGL240W, strain doc1, stronger effect = lower value 0.0729 | locus YGL248W, strain PDE1, stronger effect = lower value 0.0484 | locus YGL253W, strain hxk2, stronger effect = lower value 0.0556 | locus YGR078C, strain PAC10, stronger effect = lower value 0.0496 | locus YGR135W, strain pre9, stronger effect = lower value 0.0631 | locus YGR252W, strain gcn5, stronger effect = lower value 0.165 | locus YHR013C, strain ard1, stronger effect = lower value 0.105 | locus YHR027C, strain rpn1, stronger effect = lower value 0.0633 | locus YHR030C, strain SLT2, stronger effect = lower value 0.0505 and 0.1 | locus YHR079C, strain IRE1 (second series), stronger effect = lower value 0.0577 | locus YHR079C, strain IRE1, stronger effect = lower value 0.135 | locus YHR094C, strain hxt1, stronger effect = lower value 0.059 | locus YHR129C, strain ARP1, stronger effect = lower value 0.0557 | locus YHR142W, strain chs7, stronger effect = lower value 0.0738 | locus YHR200W, strain rpn10, stronger effect = lower value 0.0614 | locus YIL066C, strain RNR3, stronger effect = lower value 0.0483 | locus YIL073C, strain SPO22, stronger effect = lower value 0.112 | locus YIL125W, strain kgd1, stronger effect = lower value 0.0895 | locus YIR030C, strain dcg1, stronger effect = lower value 0.0606 | locus YJL092W, strain hpr5, stronger effect = lower value 0.0611 | locus YJL095W, strain BCK1 (second series), stronger effect = lower value 0.059 | locus YJL095W, strain BCK1, stronger effect = lower value 0.0611 and 0.105 | locus YJL115W, strain asf1, stronger effect = lower value 0.0739 | locus YJL129C, strain trk1, stronger effect = lower value 0.0834 | locus YJL134W, strain LCB3, stronger effect = lower value 0.0474 | locus YJL154C, strain vps35, stronger effect = lower value 0.0614 | locus YJL164C, strain tpk1, stronger effect = lower value 0.0678 | locus YJL166W, strain qcr8, stronger effect = lower value 0.064 | locus YJL168C, strain set2, stronger effect = lower value 0.0596 | locus YJL187C, strain SWE1 (second series), stronger effect = lower value 0.0488 | locus YJR043C, strain POL32, stronger effect = lower value 0.0648 | locus YJR066W, strain TOR1, stronger effect = lower value 0.016 | locus YKL009W, strain mrt4, stronger effect = lower value 0.0996 | locus YKL068W, stronger effect = lower value 0.0901 | locus YKL085W, strain MDH1 (second series), stronger effect = lower value 0.0744 | locus YKL085W, strain MDH1, stronger effect = lower value 0.0744 | locus YKL160W, strain elf1, stronger effect = lower value 0.0633 | locus YKR001C, strain vps1, stronger effect = lower value 0.0631 | locus YKR026C, strain gcn3, stronger effect = lower value 0.0593 | locus YKR091W, strain srl3, stronger effect = lower value 0.0594 | locus YLL001W, strain dnm1, stronger effect = lower value 0.0628 | locus YLL026W, stronger effect = lower value 0.0716 | locus YLL041C, strain sdh2, stronger effect = lower value 0.0574 | locus YLR027C, strain aat2, stronger effect = lower value 0.0566 | locus YLR039C, strain RIC1, stronger effect = lower value 0.0954 | locus YLR058C, strain SHM2, stronger effect = lower value 0.048 | locus YLR102C, strain apc9, stronger effect = lower value 0.0623 | locus YLR113W, strain HOG1, stronger effect = lower value 0.156 | locus YLR221C, strain rsa3, stronger effect = lower value 0.0591 | locus YLR258W, strain gsy2, stronger effect = lower value 0.0599 | locus YLR262C, strain YPT6 (second series), stronger effect = lower value 0.0778 | locus YLR262C, strain YPT6, stronger effect = lower value 0.109 | locus YLR268W, strain sec22, stronger effect = lower value 0.0686 | locus YLR320W, strain mms22, stronger effect = lower value 0.0761 | locus YLR330W, strain CHS5, stronger effect = lower value 0.0528 | locus YLR342W, strain FKS1 (second series), stronger effect = lower value 0.0674 | locus YLR342W, strain FKS1, stronger effect = lower value 0.0672 | locus YLR357W, strain rsc2, stronger effect = lower value 0.126 | locus YLR370C, strain arc18, stronger effect = lower value 0.0649 | locus YLR371W, strain rom2, stronger effect = lower value 0.0633 | locus YLR384C, strain iki3, stronger effect = lower value 0.0655 | locus YLR418C, strain cdc73, stronger effect = lower value 0.0956 | locus YML016C, strain PPZ1, stronger effect = lower value 0.0479 | locus YML032C, strain rad52, stronger effect = lower value 0.0691 | locus YML120C, strain ndi1, stronger effect = lower value 0.058 | locus YML124C, strain tub3, stronger effect = lower value 0.0616 | locus YMR058W, strain fet3, stronger effect = lower value 0.0615 | locus YMR078C, strain ctf18, stronger effect = lower value 0.0734 | locus YMR125W, strain sto1, stronger effect = lower value 0.0678 | locus YMR129W, stronger effect = lower value 0.0585 | locus YMR205C, strain PFK2, stronger effect = lower value 0.0848 | locus YMR223W, strain ubp8, stronger effect = lower value 0.0652 | locus YMR231W, strain pep5, stronger effect = lower value 0.0713 | locus YMR307W, strain GAS1, stronger effect = lower value 0.125 | locus YNL067W, strain RPL9B, stronger effect = lower value 0.0471 | locus YNL071W, strain lat1, stronger effect = lower value 0.0635 | locus YNL153C, strain GIM3, stronger effect = lower value 0.695 | locus YNL175C, strain NOP13, stronger effect = lower value 0.0913 | locus YNL183C, strain NPR1, stronger effect = lower value -0.00509 | locus YNL197C, strain WHI3, stronger effect = lower value 0.0874 | locus YNL209W, strain ssb2, stronger effect = lower value 0.0647 | locus YNL224C, strain SQS1, stronger effect = lower value 0.109 | locus YNL233W, strain BNI4, stronger effect = lower value 0.0563 | locus YNL248C, strain rpa49, stronger effect = lower value 0.0733 | locus YNL250W, strain rad50, stronger effect = lower value 0.0869 | locus YNL271C, strain bni1, stronger effect = lower value 0.0905 | locus YNL298W, strain CLA4, stronger effect = lower value 0.0742 | locus YNL307C, strain MCK1, stronger effect = lower value 0.0679 | locus YNL322C, strain KRE1 (second series), stronger effect = lower value 0.0616 | locus YNR049C, strain mso1, stronger effect = lower value 0.0594 | locus YNR052C, strain pop2, stronger effect = lower value 0.0613 | locus YOL006C, strain TOP1, stronger effect = lower value 0.115 | locus YOL147C, strain pex11, stronger effect = lower value 0.0589 | locus YOR001W, strain rrp6, stronger effect = lower value 0.075 | locus YOR061W, strain CKA2, stronger effect = lower value 0.0463 | locus YOR069W, strain VPS5, stronger effect = lower value 0.0473 | locus YOR070C, strain gyp1, stronger effect = lower value 0.0595 | locus YOR080W, strain dia2, stronger effect = lower value 0.0658 | locus YOR083W, strain WHI5 (second series), stronger effect = lower value 0.0984 | locus YOR083W, strain WHI5, stronger effect = lower value 0.0702 | locus YOR106W, strain vam3, stronger effect = lower value 0.0682 | locus YOR136W, strain idh2, stronger effect = lower value 0.0727 | locus YOR144C, strain elg1, stronger effect = lower value 0.0577 | locus YOR184W, strain ser1, stronger effect = lower value 0.0702 | locus YOR231W, strain MKK1, stronger effect = lower value 0.117 | locus YOR265W, strain rbl2, stronger effect = lower value 0.0588 | locus YOR270C, strain vph1, stronger effect = lower value 0.092 | locus YOR290C, strain snf2, stronger effect = lower value 0.0637 | locus YOR316C, strain cot1, stronger effect = lower value 0.0603 | locus YPL051W, strain arl3, stronger effect = lower value 0.0647 | locus YPL055C, strain LGE1, stronger effect = lower value 0.0751 | locus YPL078C, strain atp4, stronger effect = lower value 0.0637 | locus YPL106C, strain sse1, stronger effect = lower value 0.0995 | locus YPL240C, strain hsp82, stronger effect = lower value 0.0582 | locus YPL256C, strain CLN2, stronger effect = lower value 0.127 | locus YPR119W, strain clb2, stronger effect = lower value 0.0642 | locus YPR141C, strain kar3, stronger effect = lower value 0.096 | locus YPR163C, strain tif3, stronger effect = lower value 0.0728 | locus YPR167C, strain met16, stronger effect = lower value 0.0634 | strain wtn01, stronger effect = lower value 0.0677
0.0559 (active) and 0.976 (inactive): locus YMR263W, strain SAP30, stronger effect = lower value
